Experimental data reported in PubChem BioAssay (NCATS).
Results filed as inconclusive are left out. Where a call stands in place of a potency, no number is given. Activity calls are given as the source filed them. Calls follow the shape of the dose curve; as a rule, active = well fitted curve in the direction sought with a large enough effect; inconclusive = small, poorly fitted or top-dose-only effect, or another doubt; inactive = no such curve, though single readings can be large; an effect the other way counts as inactive or inconclusive.

Assays:
[1] = target: Cytochrome P450 3A4 (Homo sapiens) (UniProt P08684); experiment: qHTS Assay for Inhibitors and Substrates of Cytochrome P450 3A4 (AID 884); also: nearly all actives have a fitted effect of over 50% in size
Summary of the method: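 Luminescent readout of luciferin produced by CYP3A4 (20 nM) dealkylation of Luciferin-PPXE, 25 uM (its KM). NADPH-driven reaction ran 60 min at RT after 10 min compound preincubation; data scaled to 57 uM ketoconazole as 100% inhibition.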

[2] = Confirmation and Secondary Assay for Modulators of Hemoglobin Beta Chain Splicing at IVS2 654 locus (AID 910);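 also: HeLa cells stably carrying EGFP split by mutant beta-globin IVS2-654 intron; per-well total GFP intensity by laser scanning cytometry after 2-day treatment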
Summary of the method: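 Readout: per-well total peak green fluorescence (488 nm ex, 500–520 nm em) from objects 5–250 µm, reflecting correct splicing of an EGFP-654 reporter. Compounds were applied for 2 days at 37 °C to overnight-plated HeLa EGFP-654 cells; controls were DMSO and 500 nM IVS2-654 PNA.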

[3] = target: Ubiquitin carboxyl-terminal hydrolase 1 (Homo sapiens) (UniProt O94782); experiment: Inhibitors of USP1/UAF1: Pilot qHTS (AID 504865);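 also: rhodamine fluorescence freed from ubiquitin-rhodamine substrate followed over time; top concentration of the series differs between compounds; nearly all actives have a fitted effect of over 35% in size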
Summary of the method: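 Deubiquitinase activity followed as kinetic rhodamine fluorescence release from 150 nM Ub-Rho. 1 nM USP1/UAF1 with compound, after 15 min room-temperature preincubation, in HEPES pH 7.8 buffer containing TCEP, EDTA, BSA and Tween-20.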

[4] = S16 Schwann cell viability assay (CellTiter-Glo assay) (AID 624031); also: nearly all actives have a fitted effect of over 70% in size; also: potency is read from the fitted curve at half-maximal effect
Summary of the method: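 Concentration-effect curves come from CellTiter-Glo luminescence of S16 rat Schwann cells after 24 h compound exposure. Each reading was normalized to DMSO wells (0%) and wells without cells, and curves were ranked by r2 and response magnitude.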

[5] = S16 Schwann cell PMP22 intronic element firefly luciferase assay (AID 624032); also: nearly all actives have a fitted effect of over 30% in size; also: potency is read from the fitted curve at half-maximal effect
Summary of the method: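 Luciferase reporter of PMP22 intronic-element expression in stably transfected S16 rat Schwann cells, read by ONE-Glo luminescence after 24 h compound exposure at 37 C. Activity scaled between DMSO (0%) and positive-control PTC124; concentration-effect curves quality-classified.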

3D7 = experiment: qHTS profiling for inhibitors of Plasmodium falciparum proliferation (AID 504749); also: nearly all actives have a fitted effect of over 60% in size; also: potency is read from the fitted curve at half-maximal effect; conditions: P. falciparum in erythrocytes, SYBR Green DNA, 72 h; series mostly up to 28.7 µM
Summary of the method: (§1)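 In a 72 h erythrocytic culture (37 C, humidified, 5% CO2) at 2.5% hematocrit and 0.3% starting parasitemia, compounds were tested; SYBR Green I in detergent lysis buffer stained parasite DNA overnight.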

7G8 = experiment: as above; conditions: P. falciparum in erythrocytes, SYBR Green DNA, 72 h; series mostly up to 28.7 µM
Summary of the method: as §1

AA1029 = experiment: as above; conditions: P. falciparum in erythrocytes, SYBR Green DNA, 72 h; series mostly up to 28.7 µM
Summary of the method: as §1

CP211 = experiment: as above; conditions: P. falciparum in erythrocytes, SYBR Green DNA, 72 h; series mostly up to 28.7 µM
Summary of the method: as §1

CP217 = experiment: as above; conditions: P. falciparum in erythrocytes, SYBR Green DNA, 72 h; series mostly up to 28.7 µM
Summary of the method: as §1

CP269 = experiment: as above; conditions: P. falciparum in erythrocytes, SYBR Green DNA, 72 h; series mostly up to 28.7 µM
Summary of the method: as §1

DIV14 = experiment: as above; conditions: P. falciparum in erythrocytes, SYBR Green DNA, 72 h; series mostly up to 28.7 µM
Summary of the method: as §1

DIV17 = experiment: as above; conditions: P. falciparum in erythrocytes, SYBR Green DNA, 72 h; series mostly up to 28.7 µM
Summary of the method: as §1

ECU = experiment: as above; conditions: P. falciparum in erythrocytes, SYBR Green DNA, 72 h; series mostly up to 28.7 µM
Summary of the method: as §1

FAB9 = experiment: as above; conditions: P. falciparum in erythrocytes, SYBR Green DNA, 72 h; series mostly up to 28.7 µM
Summary of the method: as §1

ICS = experiment: as above; conditions: P. falciparum in erythrocytes, SYBR Green DNA, 72 h; series mostly up to 28.7 µM
Summary of the method: as §1

N140 = experiment: as above; conditions: P. falciparum in erythrocytes, SYBR Green DNA, 72 h; series mostly up to 28.7 µM
Summary of the method: as §1

P93_24 = experiment: as above; conditions: P. falciparum in erythrocytes, SYBR Green DNA, 72 h; series mostly up to 28.7 µM
Summary of the method: as §1

PAD = experiment: as above; conditions: P. falciparum in erythrocytes, SYBR Green DNA, 72 h; series mostly up to 28.7 µM
Summary of the method: as §1

TAB165 = experiment: as above; conditions: P. falciparum in erythrocytes, SYBR Green DNA, 72 h; series mostly up to 28.7 µM
Summary of the method: as §1

Cytochrome P450 3A4 (Homo sapiens), sequence (P08684 whole entry, looked up): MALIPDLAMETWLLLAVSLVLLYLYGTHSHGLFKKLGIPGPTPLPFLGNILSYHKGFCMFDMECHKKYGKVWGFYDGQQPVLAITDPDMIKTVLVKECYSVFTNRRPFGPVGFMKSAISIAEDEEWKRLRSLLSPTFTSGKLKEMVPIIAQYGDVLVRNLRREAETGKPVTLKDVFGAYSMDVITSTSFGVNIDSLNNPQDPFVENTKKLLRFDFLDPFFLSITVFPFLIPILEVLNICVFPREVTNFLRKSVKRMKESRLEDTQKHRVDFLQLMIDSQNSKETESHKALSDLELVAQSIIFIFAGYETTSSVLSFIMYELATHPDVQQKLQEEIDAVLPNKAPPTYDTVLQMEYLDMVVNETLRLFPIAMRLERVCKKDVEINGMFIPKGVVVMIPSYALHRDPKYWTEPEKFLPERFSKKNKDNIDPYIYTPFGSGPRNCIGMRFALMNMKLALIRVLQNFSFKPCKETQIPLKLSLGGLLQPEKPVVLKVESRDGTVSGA
Ubiquitin carboxyl-terminal hydrolase 1 (Homo sapiens), sequence (O94782 whole entry, looked up): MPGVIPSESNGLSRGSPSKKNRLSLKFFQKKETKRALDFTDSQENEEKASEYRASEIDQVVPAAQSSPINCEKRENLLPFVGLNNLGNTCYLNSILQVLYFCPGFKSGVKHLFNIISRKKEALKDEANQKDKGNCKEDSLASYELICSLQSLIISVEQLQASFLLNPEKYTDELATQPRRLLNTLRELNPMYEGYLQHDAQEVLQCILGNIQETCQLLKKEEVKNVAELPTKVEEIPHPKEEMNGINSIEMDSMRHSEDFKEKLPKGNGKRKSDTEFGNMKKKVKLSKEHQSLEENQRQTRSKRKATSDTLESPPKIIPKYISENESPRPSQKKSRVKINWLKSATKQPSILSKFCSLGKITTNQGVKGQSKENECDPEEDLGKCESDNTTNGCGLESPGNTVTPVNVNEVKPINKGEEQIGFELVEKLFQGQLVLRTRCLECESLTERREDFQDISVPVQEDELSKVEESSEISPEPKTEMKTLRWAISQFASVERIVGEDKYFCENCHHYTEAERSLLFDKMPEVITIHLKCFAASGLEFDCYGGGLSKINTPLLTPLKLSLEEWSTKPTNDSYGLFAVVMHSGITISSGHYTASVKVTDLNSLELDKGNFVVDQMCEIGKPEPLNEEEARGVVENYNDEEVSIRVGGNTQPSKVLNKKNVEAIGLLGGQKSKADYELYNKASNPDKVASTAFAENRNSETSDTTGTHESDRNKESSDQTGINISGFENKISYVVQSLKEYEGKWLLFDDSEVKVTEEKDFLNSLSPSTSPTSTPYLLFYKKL

With C[N+](C)(C)CC(=O)[O-] the Potency [1] was “inactive”, the Potency [2] was “inactive” and the Potency [3] was “inactive”. For the same molecule, the Potency [4] was “inactive”, the Potency [5] was “inactive” and the Potency (3D7) was “inactive”. For the same molecule, the Potency (7G8) was “inactive”, the Potency (AA1029) was “inactive” and the Potency (CP211) was “inactive”. The Potency (CP217) was “inactive”, the Potency (CP269) was “inactive” and the Potency (DIV14) was “inactive”. The Potency (DIV17) was “inactive”, the Potency (ECU) was “inactive” and the Potency (FAB9) was “inactive”. For the same molecule, the Potency (ICS) was “inactive”, the Potency (N140) was “inactive” and the Potency (P93_24) was “inactive”. The Potency (PAD) was “inactive” and the Potency (TAB165) was “inactive”.
With CCN(CC)/[N+]([O-])=N/O the Potency [2] was “inactive” and the Potency [3] was “inactive”.
In the case of Oc1cc[c]([Hg][Cl])cc1, the Potency [4] is reported as 1.14 µM (active), the Potency [5] is reported as 0.907 µM (active) and the Potency (3D7) is reported as 8.91 µM (active). The Potency (7G8) was 3.16 µM (active), the Potency (AA1029) was 11.2 µM (active) and the Potency (CP211) was 10.7 µM (active). For the same molecule, the Potency (CP217) was 8.91 µM (active), the Potency (CP269) was 8.49 µM (active) and the Potency (DIV14) was 7.57 µM (active). For the same molecule, the Potency (DIV17) was 6.75 µM (active), the Potency (ECU) was 10 µM (active) and the Potency (FAB9) was 10 µM (active). The Potency (ICS) was 7.94 µM (active), the Potency (N140) was 6.31 µM (active) and the Potency (P93_24) was 11.2 µM (active). The Potency (PAD) was 11.2 µM (active) and the Potency (TAB165) was 10 µM (active).
With CCOc1cc(C=O)ccc1O the Potency [1] was “inactive”.
